# Source: ChEMBL document CHEMBL4513141, “CO-ADD screening of NIH (USA) - Clinical Collection” (2021)
# Potency and affinity values are given separately.
# Columns and labels:
# [1] = test system: Klebsiella pneumoniae; conditions: Concentration 20 uM; ASSAY_TEST Inhibition of Bacterial Growth; detection method Absorption (OD600); MEDIA CAMHB; plate type 384well; NBS; CORNING #3640; time 18 hr
# [2] = test system: Candida albicans; conditions: 20 µM
# [3] = test system: Cryptococcus neoformans; conditions: Concentration 20 uM; ASSAY_TEST Inhibition of Fungal Growth; detection method Resazurin; Absorption (OD600-OD570); plate type 384well; NBS; CORNING #3640
SMILES,Inhibition [1] [%],Inhibition [2] [%],Inhibition [3] [%]
C#C[C@]1(O)CC[C@H]2[C@@H]3CCc4cc(OC)ccc4[C@H]3CC[C@@]21C [MESTRANOL],4.28,4.15,-7.53
CC[C@@]1(O)C(=O)OCc2c1cc1n(c2=O)Cc2cc3c(CN(C)C)c(O)ccc3nc2-1.Cl [TOPOTECAN HYDROCHLORIDE],17.31,1.75,-3.31
NC(=O)c1cccnc1 [NIACINAMIDE],11.31,2.62,-0.49
CCC(=O)O[C@]1(C(=O)CCl)[C@@H](C)C[C@H]2[C@@H]3CCC4=CC(=O)C=C[C@]4(C)[C@@]3(F)[C@@H](O)C[C@@]21C [CLOBETASOL PROPIONATE],-2.85,0.73,4.34
Cn1nnc2c(C(N)=O)ncn2c1=O [TEMOZOLOMIDE],7.88,1.91,-1.17
CC(CN1c2ccccc2Sc2ccccc21)N(C)C.Cl (stereo not drawn) [PROMETHAZINE HYDROCHLORIDE],0.77,3.31,-6.2
CCOC(=O)C1(CCCCCCOc2ccc(Cl)cc2)CO1 (stereo not drawn) [rac-ETOMOXIR],8.69,1.76,-1.88
C[C@]12CC[C@@H]3c4ccc(O)cc4CC[C@H]3[C@@H]1CC[C@@H]2O [ESTRADIOL],5.27,5.91,-4.05
CN(C)CC/C=C1/c2ccccc2COc2ccc(CC(=O)O)cc21.Cl [OLOPATADINE HYDROCHLORIDE],3.13,4.03,4.6
O=C(CCCN1CC=C(n2c(=O)[nH]c3ccccc32)CC1)c1ccc(F)cc1 [DROPERIDOL],9.88,4.22,-8.67
COc1cc([C@@H]2c3cc4c(cc3[C@@H](O[C@@H]3O[C@@H]5CO[C@@H](C)O[C@H]5[C@H](O)[C@H]3O)[C@H]3COC(=O)[C@H]23)OCO4)cc(OC)c1O [ETOPOSIDE],4.81,0.59,-6.14
O=S(=O)([O-])CCS.[Na+] [MESNA],6.51,4.45,1.48
CCCCC[C@H](O)/C=C/[C@H]1[C@H](O)CC(=O)[C@@H]1CCCCCCC(=O)O [ALPROSTADIL],7.2,3.09,2.52
C[C@]12CCC(=O)C=C1CC[C@@H]1[C@@H]2[C@@H](O)C[C@@]2(C)[C@H]1CC[C@]2(O)C(=O)COC(=O)CCC(=O)O [HYDROCORTISONE HEMISUCCINATE ANHYDROUS],-3.41,4.59,6.86
CNCCCCOc1ccccc1Cc1ccccc1.Cl,18.69,1.66,-8.24
Cl.NC1CCN(c2cccc(Cl)n2)CC1,7.75,2.49,0.18
CC(=O)NCCCCCCNC(C)=O [HEXAMETHYLENEBISACETAMIDE],1.97,0.48,-6.53
O=C1CCC(N2C(=O)c3ccccc3C2=O)C(=O)N1 (stereo not drawn) [THALIDOMIDE],3.28,3.62,-0.8
CC(C)(C#N)c1cc(Cn2cncn2)cc(C(C)(C)C#N)c1 [ANASTROZOLE],-11.78,1.23,-3.6
Sc1ncnc2nc[nH]c12 [MERCAPTOPURINE ANHYDROUS],7.84,11.2,-0.87
CCCC(=O)Nc1ccc(OCC(O)CNC(C)C)c(C(C)=O)c1.Cl (stereo not drawn) [ACEBUTOLOL HYDROCHLORIDE],19.26,1.82,-1.83
NS(=O)(=O)Cc1noc2ccccc12 [ZONISAMIDE],12.91,3.7,-5.53
COC(=O)C1=C(C)NC(C)=C(C(=O)O[C@@H]2CCCN(Cc3ccccc3)C2)[C@@H]1c1cccc([N+](=O)[O-])c1.Cl,-2.17,3.91,-18.39
NNC(=O)c1ccncc1 [ISONIAZID],6.54,3.95,-3.6
c1ccc2[nH]c(-c3cscn3)nc2c1 [THIABENDAZOLE],17.05,1.43,-4.52
CC(=O)OCC(=O)[C@@]1(O)CC[C@H]2[C@@H]3CCC4=CC(=O)CC[C@]4(C)[C@H]3C(=O)C[C@@]21C [CORTISONE ACETATE],12.5,1.99,-0.31
